Reference: ChEMBL document CHEMBL2218924, “A broad activity screen in support of a chemogenomic map for kinase signalling research and drug discovery” (Biochem J, 2013)

Tests used:
[1] = target: T1, Tyrosine-protein kinase Mer (Homo sapiens) (UniProt Q12866); details: at 1 µM
T1 sequence (whole entry): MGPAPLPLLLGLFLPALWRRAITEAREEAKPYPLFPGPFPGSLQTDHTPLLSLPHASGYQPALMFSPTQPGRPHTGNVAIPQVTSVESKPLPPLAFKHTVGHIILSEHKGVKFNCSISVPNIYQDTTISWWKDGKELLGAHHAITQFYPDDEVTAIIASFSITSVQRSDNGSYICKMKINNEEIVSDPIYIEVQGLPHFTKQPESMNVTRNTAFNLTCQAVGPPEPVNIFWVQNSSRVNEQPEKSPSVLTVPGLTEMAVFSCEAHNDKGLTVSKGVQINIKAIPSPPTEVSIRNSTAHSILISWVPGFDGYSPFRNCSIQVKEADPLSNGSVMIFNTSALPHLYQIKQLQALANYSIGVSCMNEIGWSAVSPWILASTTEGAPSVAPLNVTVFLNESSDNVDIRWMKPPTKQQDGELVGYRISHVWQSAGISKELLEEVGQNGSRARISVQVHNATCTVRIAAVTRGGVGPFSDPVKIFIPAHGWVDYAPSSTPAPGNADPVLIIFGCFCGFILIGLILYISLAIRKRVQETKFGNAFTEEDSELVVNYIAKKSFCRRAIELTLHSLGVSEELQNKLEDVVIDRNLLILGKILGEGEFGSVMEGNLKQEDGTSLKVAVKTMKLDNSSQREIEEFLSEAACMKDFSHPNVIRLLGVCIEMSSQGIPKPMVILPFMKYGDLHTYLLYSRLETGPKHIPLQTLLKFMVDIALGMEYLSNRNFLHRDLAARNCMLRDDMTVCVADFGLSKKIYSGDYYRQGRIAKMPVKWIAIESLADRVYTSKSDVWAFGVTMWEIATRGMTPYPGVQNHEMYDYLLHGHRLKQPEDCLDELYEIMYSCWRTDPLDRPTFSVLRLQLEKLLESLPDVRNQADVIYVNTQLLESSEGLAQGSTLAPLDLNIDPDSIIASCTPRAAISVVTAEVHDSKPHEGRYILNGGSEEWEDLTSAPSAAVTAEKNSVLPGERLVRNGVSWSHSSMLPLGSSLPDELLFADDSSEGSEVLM

[2] = target: T1, Tyrosine-protein kinase Mer (Homo sapiens); details: at 10 µM
[3] = target: Hepatocyte growth factor receptor (Homo sapiens) (UniProt P08581); details: at 1 µM
Sequence of Hepatocyte growth factor receptor (Homo sapiens) (P08581 whole entry): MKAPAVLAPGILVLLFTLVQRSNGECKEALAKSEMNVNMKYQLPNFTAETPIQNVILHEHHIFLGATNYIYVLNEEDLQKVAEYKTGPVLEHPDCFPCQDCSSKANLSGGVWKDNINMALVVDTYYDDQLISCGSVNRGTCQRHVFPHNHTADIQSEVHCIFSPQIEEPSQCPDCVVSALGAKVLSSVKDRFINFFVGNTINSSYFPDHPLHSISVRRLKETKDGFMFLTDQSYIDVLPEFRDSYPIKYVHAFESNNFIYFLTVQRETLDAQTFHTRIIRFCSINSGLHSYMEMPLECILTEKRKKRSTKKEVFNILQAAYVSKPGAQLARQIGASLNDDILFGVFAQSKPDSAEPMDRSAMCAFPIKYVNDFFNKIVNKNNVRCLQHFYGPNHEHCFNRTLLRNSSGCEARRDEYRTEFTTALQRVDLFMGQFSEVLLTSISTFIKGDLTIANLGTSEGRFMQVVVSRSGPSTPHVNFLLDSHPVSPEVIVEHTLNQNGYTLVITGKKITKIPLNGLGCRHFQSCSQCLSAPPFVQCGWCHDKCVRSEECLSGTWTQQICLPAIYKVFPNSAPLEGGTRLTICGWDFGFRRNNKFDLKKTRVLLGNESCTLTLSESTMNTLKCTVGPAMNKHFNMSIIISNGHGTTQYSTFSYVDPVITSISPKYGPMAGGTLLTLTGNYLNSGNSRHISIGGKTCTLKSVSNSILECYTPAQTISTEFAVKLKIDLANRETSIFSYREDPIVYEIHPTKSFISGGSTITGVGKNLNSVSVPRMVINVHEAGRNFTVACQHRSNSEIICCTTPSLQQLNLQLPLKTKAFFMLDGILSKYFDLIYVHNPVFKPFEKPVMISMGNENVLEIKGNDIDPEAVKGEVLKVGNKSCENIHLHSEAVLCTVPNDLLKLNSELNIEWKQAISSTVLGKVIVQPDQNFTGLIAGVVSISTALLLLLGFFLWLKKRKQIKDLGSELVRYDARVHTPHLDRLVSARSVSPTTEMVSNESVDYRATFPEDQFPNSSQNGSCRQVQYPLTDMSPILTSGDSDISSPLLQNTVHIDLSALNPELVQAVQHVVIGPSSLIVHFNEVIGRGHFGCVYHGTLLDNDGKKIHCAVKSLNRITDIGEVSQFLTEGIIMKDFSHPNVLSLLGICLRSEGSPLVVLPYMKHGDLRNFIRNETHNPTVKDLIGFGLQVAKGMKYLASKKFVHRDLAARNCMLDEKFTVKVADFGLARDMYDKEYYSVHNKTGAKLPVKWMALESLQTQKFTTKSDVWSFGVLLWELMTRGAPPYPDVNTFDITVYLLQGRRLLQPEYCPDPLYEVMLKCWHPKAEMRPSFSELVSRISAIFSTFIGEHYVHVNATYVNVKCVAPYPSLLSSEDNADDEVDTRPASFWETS

[4] = target: Hepatocyte growth factor receptor (Homo sapiens) (UniProt P08581); details: at 10 µM
[5] = target: MAP kinase-interacting serine/threonine-protein kinase 2 (Homo sapiens) (UniProt Q9HBH9); details: at 1 µM
Sequence of MAP kinase-interacting serine/threonine-protein kinase 2 (Homo sapiens) (Q9HBH9 whole entry, looked up): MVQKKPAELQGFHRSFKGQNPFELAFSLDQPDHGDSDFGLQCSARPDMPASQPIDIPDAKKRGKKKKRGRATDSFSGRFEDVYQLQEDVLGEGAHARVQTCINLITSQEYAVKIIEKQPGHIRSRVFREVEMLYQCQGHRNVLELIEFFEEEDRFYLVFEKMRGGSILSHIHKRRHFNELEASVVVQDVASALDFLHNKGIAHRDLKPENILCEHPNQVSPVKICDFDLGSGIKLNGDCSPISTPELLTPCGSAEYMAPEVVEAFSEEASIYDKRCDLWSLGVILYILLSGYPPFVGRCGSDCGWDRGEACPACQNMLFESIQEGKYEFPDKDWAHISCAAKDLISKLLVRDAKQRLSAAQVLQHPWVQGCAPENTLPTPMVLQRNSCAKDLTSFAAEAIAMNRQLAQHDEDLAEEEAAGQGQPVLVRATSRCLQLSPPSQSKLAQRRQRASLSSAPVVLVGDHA

[6] = target: MAP kinase-interacting serine/threonine-protein kinase 2 (Homo sapiens) (UniProt Q9HBH9); details: at 10 µM
[7] = target: T2, Muscle, skeletal receptor tyrosine-protein kinase (Homo sapiens) (UniProt O15146); details: at 1 µM
T2 sequence (whole entry): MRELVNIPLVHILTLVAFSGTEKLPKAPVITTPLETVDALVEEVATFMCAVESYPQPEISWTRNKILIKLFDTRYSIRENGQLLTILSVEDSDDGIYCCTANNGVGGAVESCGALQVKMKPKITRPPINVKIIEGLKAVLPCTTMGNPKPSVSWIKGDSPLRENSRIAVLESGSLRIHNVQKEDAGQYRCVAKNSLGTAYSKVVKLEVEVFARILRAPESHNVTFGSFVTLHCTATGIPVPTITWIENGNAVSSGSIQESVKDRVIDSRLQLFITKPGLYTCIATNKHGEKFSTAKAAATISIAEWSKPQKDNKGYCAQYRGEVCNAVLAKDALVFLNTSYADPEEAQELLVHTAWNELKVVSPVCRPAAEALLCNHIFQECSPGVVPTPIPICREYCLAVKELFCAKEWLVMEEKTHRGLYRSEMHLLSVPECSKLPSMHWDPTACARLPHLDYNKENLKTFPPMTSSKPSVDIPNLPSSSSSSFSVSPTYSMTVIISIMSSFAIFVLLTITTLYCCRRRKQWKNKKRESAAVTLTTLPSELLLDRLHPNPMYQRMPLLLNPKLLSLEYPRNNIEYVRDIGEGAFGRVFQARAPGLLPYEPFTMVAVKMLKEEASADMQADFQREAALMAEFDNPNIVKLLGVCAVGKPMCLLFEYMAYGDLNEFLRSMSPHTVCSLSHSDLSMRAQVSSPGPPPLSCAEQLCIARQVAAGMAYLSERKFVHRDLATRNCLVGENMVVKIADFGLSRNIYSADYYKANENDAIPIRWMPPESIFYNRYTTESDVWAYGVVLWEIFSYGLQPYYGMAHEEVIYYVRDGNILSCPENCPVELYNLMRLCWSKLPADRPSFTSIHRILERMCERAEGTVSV

[8] = target: T2, Muscle, skeletal receptor tyrosine-protein kinase (Homo sapiens); details: at 10 µM
[9] = target: T3, Serine/threonine-protein kinase Nek11 (Homo sapiens) (UniProt Q8NG66); details: at 1 µM
T3 sequence (whole entry): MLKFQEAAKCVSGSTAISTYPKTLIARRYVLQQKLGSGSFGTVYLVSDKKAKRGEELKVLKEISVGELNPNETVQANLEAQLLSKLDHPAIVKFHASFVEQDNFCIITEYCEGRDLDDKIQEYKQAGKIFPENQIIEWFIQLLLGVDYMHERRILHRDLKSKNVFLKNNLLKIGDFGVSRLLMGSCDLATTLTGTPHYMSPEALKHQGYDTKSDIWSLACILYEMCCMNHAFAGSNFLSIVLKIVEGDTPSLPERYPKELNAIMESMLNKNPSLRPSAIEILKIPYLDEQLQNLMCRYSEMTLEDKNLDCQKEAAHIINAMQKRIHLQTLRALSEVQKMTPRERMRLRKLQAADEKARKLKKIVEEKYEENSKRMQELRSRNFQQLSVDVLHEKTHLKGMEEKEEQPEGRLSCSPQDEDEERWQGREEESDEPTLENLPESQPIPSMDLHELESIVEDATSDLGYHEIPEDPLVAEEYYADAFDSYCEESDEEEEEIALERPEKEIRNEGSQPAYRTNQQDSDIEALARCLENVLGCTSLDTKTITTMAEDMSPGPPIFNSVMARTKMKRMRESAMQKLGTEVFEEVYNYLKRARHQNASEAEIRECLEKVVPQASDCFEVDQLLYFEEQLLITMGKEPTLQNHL

[10] = target: T3, Serine/threonine-protein kinase Nek11 (Homo sapiens); details: at 10 µM
[11] = target: T4, Serine/threonine-protein kinase Nek2 (Homo sapiens) (UniProt P51955); details: at 1 µM
T4 sequence (whole entry): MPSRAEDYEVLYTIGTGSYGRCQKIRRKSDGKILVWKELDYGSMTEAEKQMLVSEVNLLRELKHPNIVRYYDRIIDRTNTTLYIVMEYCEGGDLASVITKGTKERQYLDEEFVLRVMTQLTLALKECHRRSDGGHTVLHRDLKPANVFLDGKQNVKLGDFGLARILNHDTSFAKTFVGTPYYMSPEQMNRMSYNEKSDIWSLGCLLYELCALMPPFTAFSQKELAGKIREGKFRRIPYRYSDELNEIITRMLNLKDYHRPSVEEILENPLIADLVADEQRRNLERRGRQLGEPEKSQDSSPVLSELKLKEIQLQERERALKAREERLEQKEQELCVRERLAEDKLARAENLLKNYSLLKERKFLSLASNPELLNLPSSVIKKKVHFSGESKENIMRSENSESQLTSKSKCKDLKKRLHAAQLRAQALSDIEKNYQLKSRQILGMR

[12] = target: T4, Serine/threonine-protein kinase Nek2 (Homo sapiens); details: at 10 µM
[13] = target: T5, Serine/threonine-protein kinase Nek3 (Homo sapiens) (UniProt P51956); details: at 1 µM
T5 sequence (whole entry): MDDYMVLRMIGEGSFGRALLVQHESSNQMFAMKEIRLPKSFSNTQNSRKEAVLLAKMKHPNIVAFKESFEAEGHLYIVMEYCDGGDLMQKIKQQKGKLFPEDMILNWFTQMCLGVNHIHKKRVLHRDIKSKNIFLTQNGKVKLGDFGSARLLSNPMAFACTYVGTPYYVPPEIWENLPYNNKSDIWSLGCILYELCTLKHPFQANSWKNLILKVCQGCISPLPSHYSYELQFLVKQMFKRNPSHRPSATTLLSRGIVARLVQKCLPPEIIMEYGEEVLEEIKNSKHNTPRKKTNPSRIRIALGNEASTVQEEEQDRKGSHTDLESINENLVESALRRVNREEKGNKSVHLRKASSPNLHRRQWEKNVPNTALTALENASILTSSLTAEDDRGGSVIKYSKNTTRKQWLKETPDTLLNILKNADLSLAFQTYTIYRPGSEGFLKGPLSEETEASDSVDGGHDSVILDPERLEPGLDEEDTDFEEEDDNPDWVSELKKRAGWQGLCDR

[14] = target: T5, Serine/threonine-protein kinase Nek3 (Homo sapiens); details: at 10 µM
[15] = target: Serine/threonine-protein kinase tousled-like 2 (Homo sapiens) (UniProt Q86UE8); details: at 1 µM
Sequence of Serine/threonine-protein kinase tousled-like 2 (Homo sapiens) (Q86UE8 whole entry, looked up): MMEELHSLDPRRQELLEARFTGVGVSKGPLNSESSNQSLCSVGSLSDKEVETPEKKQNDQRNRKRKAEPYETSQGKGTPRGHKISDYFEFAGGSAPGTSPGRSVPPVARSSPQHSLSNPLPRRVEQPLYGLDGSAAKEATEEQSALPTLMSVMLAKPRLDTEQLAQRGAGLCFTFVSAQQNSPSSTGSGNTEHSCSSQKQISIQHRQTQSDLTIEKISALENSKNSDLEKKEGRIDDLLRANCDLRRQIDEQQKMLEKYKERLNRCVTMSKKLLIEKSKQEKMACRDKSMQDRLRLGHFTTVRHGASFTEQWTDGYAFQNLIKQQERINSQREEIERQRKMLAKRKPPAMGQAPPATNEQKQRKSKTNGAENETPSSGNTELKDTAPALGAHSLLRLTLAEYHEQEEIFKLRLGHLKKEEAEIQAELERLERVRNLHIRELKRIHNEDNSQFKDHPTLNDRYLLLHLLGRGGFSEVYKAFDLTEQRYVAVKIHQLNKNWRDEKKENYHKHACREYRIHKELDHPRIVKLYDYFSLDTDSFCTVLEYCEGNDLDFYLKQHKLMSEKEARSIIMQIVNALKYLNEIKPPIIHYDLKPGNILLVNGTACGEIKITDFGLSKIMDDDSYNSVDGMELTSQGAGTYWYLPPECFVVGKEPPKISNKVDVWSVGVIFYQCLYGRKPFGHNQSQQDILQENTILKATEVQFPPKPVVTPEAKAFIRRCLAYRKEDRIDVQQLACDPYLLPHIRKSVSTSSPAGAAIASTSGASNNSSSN

[16] = target: Serine/threonine-protein kinase tousled-like 2 (Homo sapiens) (UniProt Q86UE8); details: at 10 µM
[17] = target: T6, Testis-specific serine/threonine-protein kinase 1 (Homo sapiens) (UniProt Q9BXA7); details: at 1 µM
T6 sequence (whole entry): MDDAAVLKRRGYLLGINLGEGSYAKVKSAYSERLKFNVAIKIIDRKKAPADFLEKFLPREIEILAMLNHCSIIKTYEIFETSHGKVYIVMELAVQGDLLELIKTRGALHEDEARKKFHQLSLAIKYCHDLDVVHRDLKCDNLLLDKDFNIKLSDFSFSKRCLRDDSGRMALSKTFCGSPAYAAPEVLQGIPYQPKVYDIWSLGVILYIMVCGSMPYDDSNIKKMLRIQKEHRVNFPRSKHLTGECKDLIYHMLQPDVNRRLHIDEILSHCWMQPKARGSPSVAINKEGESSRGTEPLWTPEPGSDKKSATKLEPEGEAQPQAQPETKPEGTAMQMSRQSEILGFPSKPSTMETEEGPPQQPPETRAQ

[18] = target: T6, Testis-specific serine/threonine-protein kinase 1 (Homo sapiens); details: at 10 µM
[19] = target: T7, Testis-specific serine/threonine-protein kinase 2 (Homo sapiens) (UniProt Q96PF2); details: at 1 µM
T7 sequence (whole entry): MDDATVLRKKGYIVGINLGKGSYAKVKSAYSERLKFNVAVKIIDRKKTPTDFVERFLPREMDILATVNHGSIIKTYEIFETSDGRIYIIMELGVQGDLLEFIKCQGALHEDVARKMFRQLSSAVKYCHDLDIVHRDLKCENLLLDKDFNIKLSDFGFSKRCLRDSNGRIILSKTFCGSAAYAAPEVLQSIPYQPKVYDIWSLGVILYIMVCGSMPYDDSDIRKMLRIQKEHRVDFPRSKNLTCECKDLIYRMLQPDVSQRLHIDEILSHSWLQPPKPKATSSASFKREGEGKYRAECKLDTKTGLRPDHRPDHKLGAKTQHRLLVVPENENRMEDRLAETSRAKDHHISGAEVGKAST

[20] = target: T7, Testis-specific serine/threonine-protein kinase 2 (Homo sapiens); details: at 10 µM

COc1cc2ncnc(Nc3ccc(OCc4ccccc4)cc3)c2cc1OC
residual activity [1]: 64%
residual activity [2]: 49%
residual activity [3]: 87%
residual activity [4]: 87%
residual activity [5]: 90%
residual activity [6]: 68%
residual activity [7]: 118%
residual activity [8]: 77%
residual activity [9]: 99%
residual activity [10]: 101%
residual activity [11]: 101%
residual activity [12]: 113%
residual activity [13]: 90%
residual activity [14]: 80%
residual activity [15]: 115%
residual activity [16]: 96%
residual activity [17]: 104%
residual activity [18]: 90%
residual activity [19]: 107%
residual activity [20]: 102%
